Bioassay records: PubChem BioAssay, National Center for Advancing Translational Sciences (NCATS)
This is one part of a sample in which hits are shown more often than they occur.
TDP1 cell noCPT: qHTS for Inhibitors of human tyrosyl-DNA phosphodiesterase 1 (TDP1): qHTS in cells in absence of CPT; 420,000 tested, 15% active; DT40 Tdp1-/- hTDP1 cells, no CPT, ATP luminescence, 48 h; AID 686978, 2013; Potency, µM (doses to about 46.2 µM), actives largely listed as inhibitors; also: nearly all actives have a fitted effect of over 55% in size
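Chicken DT40 Tdp1-/- cells stably complemented with human TDP1 were seeded at 400 cells/well with DMSO in place of 20 nM camptothecin. After compound pinning, cells grew at least 48 hr at 37 °C; viability read by CellTiter-Glo luminescence.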
HT1080-NT tox: qHTS for induction of synthetic lethality in tumor cells producing 2HG: qHTS for the HT-1080-NT fibrosarcoma cell line | HT-1080-NT fibrosarcoma viability, CellTiter-Glo ATP luminescence, 48 h | Potency, µM (doses to about 46.1 µM), most hits filed as cytotoxic | 360,000 tested, 1.6% active;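 also: NT is the 2HG producing partner of a matched IDH1 knockdown line; nearly all actives have a fitted effect of over 55% in size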
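A 48-hour cytotoxicity screen used HT-1080-NT cells plated 2 hours before compound delivery. ATP-based CellTiter-Glo luminescence measured viability, normalized to DMSO and no-cell controls.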
ALOX12 inh: Primary qHTS assay for inhibitors of human arachidonate 12S-lipoxygenase (ALOX12): Round 2. Polyunsaturated fatty acid lipoxygenase ALOX12 (Homo sapiens), P18054. purified 12hLO, xylenol orange hydroperoxide absorbance. Potency, µM (highest dose often 108 µM), hits mostly inhibitors. 580,000 tested, 1.1% active
Target sequence (P18054 whole entry, looked up): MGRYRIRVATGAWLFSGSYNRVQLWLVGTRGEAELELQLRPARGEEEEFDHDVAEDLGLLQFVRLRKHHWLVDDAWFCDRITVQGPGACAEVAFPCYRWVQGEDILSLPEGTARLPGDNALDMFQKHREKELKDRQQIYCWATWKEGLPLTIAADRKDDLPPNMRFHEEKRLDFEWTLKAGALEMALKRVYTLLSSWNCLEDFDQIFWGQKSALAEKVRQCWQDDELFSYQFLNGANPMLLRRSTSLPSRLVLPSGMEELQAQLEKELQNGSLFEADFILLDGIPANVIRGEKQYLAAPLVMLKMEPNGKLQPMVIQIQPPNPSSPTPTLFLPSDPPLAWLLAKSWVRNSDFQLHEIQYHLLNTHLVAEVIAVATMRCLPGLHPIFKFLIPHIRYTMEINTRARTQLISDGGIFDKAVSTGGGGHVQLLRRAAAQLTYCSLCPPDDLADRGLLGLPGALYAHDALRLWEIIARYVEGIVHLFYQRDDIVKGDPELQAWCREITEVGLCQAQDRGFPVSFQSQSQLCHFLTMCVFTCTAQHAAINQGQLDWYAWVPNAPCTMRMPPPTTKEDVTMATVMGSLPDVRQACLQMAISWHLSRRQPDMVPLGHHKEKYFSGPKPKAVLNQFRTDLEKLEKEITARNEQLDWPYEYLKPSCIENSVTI
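Purified human 12hLO (150 nM final) in 25 mM Hepes, 0.01% Triton X-100, pH 7.0 was preincubated 15 min at room temperature with compound. Then 40 uM arachidonic acid was added, 30 min. Hydroperoxide was read by Fe-XO absorbance ratio 573/405 nm.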
TDP1 cell CPT: qHTS for Inhibitors of human tyrosyl-DNA phosphodiesterase 1 (TDP1): qHTS in cells in presence of CPT; chicken DT40 Tdp1-/-;hTDP1 cells + 20 nM CPT, ATP luminescence, 48 h; Potency, µM (titrated, usually from 46.2 µM), usual class: inhibitors; 420,000 tested, 12% active; also: nearly all actives have a fitted effect of over 55% in size
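Cell growth measured by CellTiter-Glo luminescence after a minimum 48 h, 37 C compound exposure with 20 nM CPT in Tdp1-knockout DT40 cells stably expressing hTDP1, seeded 400/well; qHTS titration format.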
IL1B secr inh: qHTS for Inhibitors of Inflammasome Signaling: IL-1-beta AlphaLISA Primary Screen; THP-1 LPS/ATP IL-1B secretion, AlphaLISA, 16 h; stronger effect = lower value; activity change, % at 57.5 µM; 360,000 tested, 4.7% active; in the data active = activity change below about -50%; inconclusive = mostly about -30% to -49%
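THP-1 cells pretreated 1 hr with compounds (up to 57.5 uM final), then stimulated with LPS (250 ng/mL final) plus ATP (1.25 mM final); secreted IL-1B measured by AlphaLISA after 16 hr, decreased signal indicating inhibition.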
HT1080 IDH1KD tx: qHTS for induction of synthetic lethality in tumor cells producing 2HG: qHTS for the HT-1080-IDH1KD cell line. HT-1080 IDH1 knockdown viability, ATP luminescence, 48 h. Potency, µM (top dose mostly 46.1 µM), hits mostly cytotoxic. 360,000 tested, 2% active. AID 686971, 2013
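IDH1KD HT-1080 cells, 750/well, RPMI + 5% FBS; compound pinned after 2 h settling; 48 h, 37 °C; CellTiter-Glo luminescence; % activity normalised to DMSO and no-cell wells; curves fitted, classed by r2 and efficacy.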
Numbers stand for hits; . = inactive; ? = inconclusive; / = not tested or not shown; ! = repeats disagree; [ ] = another dose, or the depositor's remark. Unless noted, calls follow the shape of the dose curve; as a rule, active = well fitted curve in the direction sought with a large enough effect; inconclusive = small, poorly fitted or top-dose-only effect, or another doubt; inactive = no such curve, though single readings can be large; an effect the other way counts as inactive or inconclusive.

SMILES | TDP1 cell noCPT | HT1080-NT tox | ALOX12 inh | TDP1 cell CPT | IL1B secr inh | HT1080 IDH1KD tx
O=C(NP(=O)(N1CCCC1)N1CCCC1)C1=C(N2CCOCC2)/C(=C/c2cccc([N+](=O)[O-])c2)CC1 | . | . | ? | . | . | .
Cc1ccc(C)c(OCCCN2CCNCC2)c1 | . | . | ? | . | . | .
CCCCN(C)C(=O)C1CCN(CC(C)c2ccccc2)CC1 (centres undefined) | / | / | 1µM | / | / | /
C=CCSc1nc(-c2ccccc2)cc(C(F)(F)F)c1C#N | / | / | . | / | / | /
N/C(=N/OC(=O)c1cccc([N+](=O)[O-])c1)c1cccc([N+](=O)[O-])c1 | . | . | . | . | . | .
COc1cccc2sc(=NC(=O)c3ccc(S(=O)(=O)N4CCCCC4)cc3)n(C)c12 | . | / | . | . | / | /
COC(=O)c1ccc(OCC2c3cc(OC)c(OC)cc3CCN2C(=O)Cc2ccccc2)cc1 (centres undefined) | 16.4µM | / | . | ? | / | /
O=C(Cc1ccccc1)N(CC1CCOC1)C1CC1 (centres undefined) | / | / | . | / | / | /
Cc1cc(NC(=O)CSc2nnc3c4c(C)c(C)sc4ncn23)no1 | 17.8µM | . | . | ? | . | .
CCc1ccc(S(=O)(=O)NCCc2csc(-c3ccccc3)n2)s1 | 23µM | ? | ? | ? | . | .[9.24 µM]
CC(=O)c1ccc(NC(=O)c2ccc(C)cc2Cl)cc1 | / | / | . | / | / | /
NC1=NC[C@H](Cc2ccc(O)cc2)N1CCc1cccc(F)c1 | ? | . | . | . | . | .
CCOc1ncccc1C(=O)Nc1cccc(-c2nc3cccnc3s2)c1 | 13µM | . | . | ? | . | .
Cc1cc(C)c(NC(=O)Cn2c(=O)n(-c3cccc(C(F)(F)F)c3)c(=O)c3c(C)c(C)sc32)c(C)c1 | . | / | . | . | / | /
CCOCc1nc(C2CCCN(C(=O)c3ccc(C)c(F)c3)C2)no1 (centres undefined) | / | / | . | / | / | /
Nc1nonc1-c1nc2ccccc2n1CC(=O)N/N=C\c1ccc(-c2ccc(Cl)cc2)o1 | 3.66µM | . | . | 7.31µM | ? | .
N#CC(C#N)=C1C=CC=CN1/C(=C\c1ccco1)C(=O)c1ccc(Cl)cc1 | 0.92µM | ? | ? | 0.581µM | -100.7 | ?
COc1ccc(NC(=O)c2ccc(-c3ccc(F)cc3)o2)cc1OC | 16µM | . | . | 21µM | . | .
C=CCn1c(N)c(C(=O)Nc2ccc(C)cc2)sc1=S | . | . | . | . | . | .
COc1ccc(-c2nnc(C3CCN(S(=O)(=O)c4ccc(C)c(C)c4)CC3)o2)cc1 | 25.9µM | / | . | ? | / | /
COc1ccc(S(=O)(=O)N2CCN(Cc3nc4cc(C(=O)N5CCCCC5)ccc4o3)CC2)cc1 | / | / | . | / | / | /
CN1C(=O)N(CC(=O)N2CCN(S(=O)(=O)c3ccc4c(c3)CCC4)CC2)C(=O)C12CCCCC2 | ? | . | ? | ? | . | .
COc1cccc(/C=C2\C(=O)N(c3cccc(C)c3)C(=O)c3ccccc32)c1 | ? | . | . | 26µM | ? | .
CCOc1cccc(/C=N/NC(=O)c2cc(C3CC3)[nH]n2)c1O | 23µM | ? | . | ? | . | .
Cc1ccc(C)c(NS(=O)(=O)c2ccc3c4c(cccc24)C(=O)N3)c1 | 15µM | / | ? | ? | / | /
SMILES | TDP1 cell noCPT | HT1080-NT tox | ALOX12 inh | TDP1 cell CPT | IL1B secr inh | HT1080 IDH1KD tx
Cc1ccc(NC(=O)CSc2nnc(-c3n[nH]c4ccccc34)n2-c2ccccc2)c(C)c1 | ? | . | . | 15µM | -51 | ?
O=C(NC1CCN(c2cc(-c3cccs3)[nH]n2)C1)c1cc2ccccc2[nH]1 (centres undefined) | / | / | . | / | / | /
COc1ccccc1C(=O)NCC(=O)N/N=C/c1cc(Br)ccc1OC(=O)/C=C\c1ccco1 | ? | ? | . | ? | . | .
CCCCC(=O)Nc1ccc2nc(SCC(=O)N3CCc4ccccc43)sc2c1 | 5.8µM | / | . | 15µM | / | /
CCc1ccc(CN(C)CC(=O)Nc2ccc(C(F)(F)F)cc2)cc1 | / | / | . | / | / | /
O=C(CC(CC(=O)c1ccccc1)c1ccccc1)c1ccccc1 | ? | . | . | ? | . | .
O=C(NCC1CCCO1)c1ccc(Oc2ccc([N+](=O)[O-])cc2)cc1 (centres undefined) | 23µM | ? | . | ? | . | .
CC1(C)Cc2cccc(OCC(=O)OCC(=O)Nc3ccc(F)c(F)c3)c2O1 | / | / | . | / | / | /
COc1cc(C)c(C)cc1S(=O)(=O)n1ccnc1C | / | / | . | / | / | /
COc1cc(OC)c(NC(=O)N2CC=C(c3c[nH]c4ccccc34)CC2)cc1Cl | ? | / | . | ? | / | /
O=C(NC1CCCC1)c1ccc2c(c1)N(Cc1ccccc1)CCS2 | 18.4µM | . | . | ? | . | .
C=CCNC(=S)Nc1cc(Cl)ccc1Cl | / | / | . | / | / | /
NS(=O)(=O)c1ccc(NCc2ccccc2OCc2ccc(F)cc2)cc1 | 18µM | . | . | ? | . | .
Clc1ccc(CSc2nnc(NC3=NCCCCC3)s2)cc1 | 10µM | . | . | ? | . | .
O=C(Nc1ccc(Cl)cc1)Nc1ccc(Br)cn1 | 18µM | ? | . | 18µM | . | .
CCOc1cc(CN(C)C(=O)c2cc(C)sc2NC(=O)C(C)(C)C)ccc1OC | / | / | . | / | / | /
CN(C)N(Cc1ccccc1)C(=O)C(O)(c1ccccc1)c1ccccc1 | 26µM | . | . | ? | . | .
Cc1ccc(Cn2c(=N)c(C(=O)NC3CCCC3)cc3c(=O)n4ccccc4nc32)cc1 | 6.5µM | . | / | 10µM | . | .
O=C1CC2(CCN(C(=O)COc3ccccc3F)CC2)Oc2ccccc21 | ? | . | . | . | . | .
COc1ccc(NC(=O)c2cc(-c3cc(Cl)ccc3OC)n[nH]2)cc1OC | ? | ? | . | 21µM | -65 | ?
COc1ccccc1N1CCN(C(=O)/C=C/c2ccc3c(c2)OCO3)CC1 | 20.6µM | . | . | 20.6µM | . | .
CC(=O)NC12CC3CC(C1)CC(C(=O)N1CCC(CCc4ccc(C)cc4)CC1)(C3)C2 | / | / | . | / | / | /
COc1ccc(N=Cc2nc(-c3ccccc3)oc2OC(C)=O)cc1 | 13µM | . | . | ? | . | .
c1ccc(-[n+]2nc(Nc3cccc4ccccc34)sc2-c2c3ccccc3cc3ccccc23)cc1 | 14.6µM | 3.66µM | / | ? | . | 8.2µM
